These results are taken from PubChem BioAssay AID488969 (Vanderbilt High Throughput Screening Facility, 2010).

Molecules are shown by their SMILES. Whole data set: some 110,000 compounds, median “z-score” near -0.1, cut for the highest 2% near 2. The entries come from a sample that favours the highest values as a whole. Activity calls are given as the source filed them.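 Rule for the calls: active = z-score in the third read window above 3 or below -3; inactive = the rest.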

Metabotropic glutamate receptor 8 (Rattus norvegicus), sequence (P70579 whole entry, looked up): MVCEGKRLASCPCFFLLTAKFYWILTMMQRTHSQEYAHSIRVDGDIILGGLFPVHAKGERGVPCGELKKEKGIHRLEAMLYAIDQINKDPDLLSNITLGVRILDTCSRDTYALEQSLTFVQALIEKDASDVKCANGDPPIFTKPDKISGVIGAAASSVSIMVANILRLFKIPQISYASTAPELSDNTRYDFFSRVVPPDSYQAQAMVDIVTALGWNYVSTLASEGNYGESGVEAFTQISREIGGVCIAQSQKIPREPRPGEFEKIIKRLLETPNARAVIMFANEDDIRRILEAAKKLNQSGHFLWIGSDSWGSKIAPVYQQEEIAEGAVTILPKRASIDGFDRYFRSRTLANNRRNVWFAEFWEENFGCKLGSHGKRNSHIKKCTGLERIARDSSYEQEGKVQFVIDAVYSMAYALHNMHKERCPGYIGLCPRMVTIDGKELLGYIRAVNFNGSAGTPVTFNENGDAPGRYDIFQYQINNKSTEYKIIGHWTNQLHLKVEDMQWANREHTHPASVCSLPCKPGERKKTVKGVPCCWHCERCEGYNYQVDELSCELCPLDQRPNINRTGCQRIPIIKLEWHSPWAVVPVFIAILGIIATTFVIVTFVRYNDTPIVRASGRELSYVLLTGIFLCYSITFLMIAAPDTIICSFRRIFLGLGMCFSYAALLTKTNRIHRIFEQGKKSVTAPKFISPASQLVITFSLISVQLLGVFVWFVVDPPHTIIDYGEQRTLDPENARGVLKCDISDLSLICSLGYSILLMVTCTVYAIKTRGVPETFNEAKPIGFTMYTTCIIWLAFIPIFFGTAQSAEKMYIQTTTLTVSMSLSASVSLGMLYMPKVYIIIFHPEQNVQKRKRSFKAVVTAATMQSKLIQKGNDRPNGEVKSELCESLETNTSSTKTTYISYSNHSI

This test concerns the target Metabotropic glutamate receptor 8 (Rattus norvegicus) (UniProt P70579). In words: mGluR8 Gi/Go-coupled signaling modulation – cell-based, rat, thallium flux, HTS, primary screen (AID 488969). The settings on record: HEK293 rat mGluR8, GIRK (G protein-gated inwardly rectifying potassium channel) thallium flux, FluoZin2; at 10 µM; stronger effect = higher value; submaximal glutamate (EC20) added with thallium.
Compound `CC(=O)c1ccc(NC(=S)N2CC(C)CC(C)C2)cc1` (centres undefined) registered a z-score of -0.208.

Turning to `Cc1cccc(OCC(=O)Nc2sc3c(c2C#N)CCC3)c1`, the z-score was found to be -0.312.

In the case of `O=S(Cc1ccc(Br)cc1)Cc1nnc(SCc2c(Cl)cccc2Cl)n1-c1ccccc1` (centres undefined), the z-score was 0.0461.

In turn, `CCOC(=O)c1c(NC(=O)COc2cccc3c2CCN(CC)C3=O)sc2c1CCC2` had a z-score of -0.925.

Compound `CCNC(=S)N/N=C/c1cccc(C)c1` displayed a z-score of 0.00977.

Regarding `CCN1CCN(C(=O)C(C)N(c2ccc(C)cc2)S(C)(=O)=O)CC1` (centres undefined), the z-score amounted to 1.05.

On to `CCn1c(SCc2nc(-c3ccccc3)no2)nnc1-c1cccs1`, for which the z-score was 1.84.

Take `O=C(COc1ccc2c(c1)CCC2)N1CCN(c2cccc(C(F)(F)F)c2)CC1`: the z-score was -0.0515.

Compound `CC(NC(=O)Cc1ccc(-c2ccccc2)cc1)c1ccccc1` (centres undefined) gave a z-score of -0.225.

Regarding `CCN(CC)C(=S)SCC(=O)Nc1nc(=O)c2ccccc2s1`, the z-score was 5.2 (active).

With `O=C(NCc1ccncc1)/C(=N/O)c1ccccc1`, the z-score was 1.14.

Turning to `CC(=O)Nc1ccccc1OCC(=O)c1ccc2c(c1)OCO2`, the z-score was 2.07.

The compound `CCc1cccc2c(C(=O)COC(=O)c3ccc(O)cc3)c[nH]c12` showed a z-score of -0.12.

As for `CC1=NN2C(=N)/C(=C\c3ccc(SCc4ccccc4)o3)C(=O)N=C2S1`, the z-score was -0.21.

Regarding `O=C(NC(=S)N1CCCCC1)C12CC3CC(CC(C3)C1)C2`, the z-score was 5.6 (active).

With `O=C(CC1Nc2ccccc2NC1=O)NCCc1ccccc1` (centres undefined), the z-score was -0.0324.

In turn, `O=S(=O)(c1ccccc1Cl)N1CCCC(c2nc(-c3cccnc3)no2)C1` (centres undefined) gave a z-score of 2.62.

Take `COc1ccc(NC(=O)C2CCN(C(=O)c3cccs3)CC2)cc1`: the z-score was 0.195.

Consider `CC(=O)C1C(c2ccccc2)c2c(n[nH]c2C)CC1(C)O` (centres undefined), for which the z-score was 0.241.

Take `O=C(COC(=O)c1ccc([N+](=O)[O-])s1)Nc1ccccc1`: the z-score was -0.0827.

In the case of `Fc1ccc(NC(=S)N2CCCc3ccccc32)cc1`, the z-score turned out to be -0.143.

Regarding `S=C(NCc1ccccc1)NCc1cccc(CNC(=S)NCc2ccccc2)c1`, the z-score turned out to be 2.84.

In turn, `CN1CCN(/C(=N\S(=O)(=O)c2ccc(F)cc2)c2ccccc2)CC1` gave a z-score of -0.0184.

`COc1ccc(C(=O)NC(=S)NNC(=O)Cc2cccs2)cc1`: the z-score was 0.741.

`COc1ccc(N2CCN(C(=O)CSc3nnc4c(C)cc5cc(C)ccc5n34)CC2)cc1`: the z-score was 1.03.

Regarding `COc1ccc(COC(=O)NNC(=O)c2ccccc2Cl)cc1`, the z-score is 0.289.

As for `S=c1[nH]nc(-c2ccco2)n1/N=C/c1ccc(Br)s1`, the z-score is 4.39 (active).

In the case of `O=C(CCCN1C(=O)C2CCCCN2C1=O)N1CCN(c2ccc([N+](=O)[O-])cc2)CC1` (centres undefined), the z-score is 0.169.

For `CNC(=S)N(Cc1ccc2c(c1)OCO2)C1CC(=O)N(c2ccc(F)cc2)C1=O` (centres undefined), the z-score was 0.0865.

Turning to `C=C(C)CNC(=S)N/N=C(\C)c1ccc(Cl)s1`, the z-score is 2.26.

With `NS(=O)(=O)c1ccc(NC(=S)N2CCN(S(=O)(=O)c3ccc(F)cc3)CC2)cc1`, the z-score was 0.195.

Take `COc1ccc(NC(=S)N2CCC(N(C)CCN3CCOCC3)CC2)cc1Cl`: the z-score worked out at -0.269.

For the compound `Cc1cc(C)nc(Sc2ncnc3sc4c(c23)CCC4)n1`, the z-score is 5.12 (active).

Turning to `Cc1ccc(NC(=O)COC(=O)C2CCC(=O)N2)c(S(=O)(=O)N2CCOCC2)c1` (centres undefined), the z-score stood at -0.196.

Take `O=C(Nc1nc(=O)c2ccccc2s1)c1ccc(F)cc1`: the z-score is 16.3 (active).

As for `Cc1cccc(/C=N/n2c(-c3ccccn3)n[nH]c2=S)c1`, the z-score was -0.174.

As for `CC1(C)Cc2c(sc3[nH]c(=S)n(Cc4ccccc4)c(=O)c23)CO1`, the z-score was 14.5 (active).

Consider `COc1ccc(O)c(/C=N/n2c(-c3ccco3)csc2=Nc2cccnc2)c1`, for which the z-score was 0.368.

For `COc1ccc(C)cc1NC1=C(Cl)C(=O)N(C2CCCCC2)C1=O`, the z-score is -0.0567.

As for `Cn1c(=O)cc(OCCCC(=O)Nc2ccc3c(c2)OCCO3)c2ccccc21`, the z-score was -0.101.

Take `COc1cc(-n2c(C)nc3cc(C(=O)NCCN4CCOCC4)ccc32)cc(OC)c1OC`: the z-score was -0.57.

In turn, `CCc1nc(NCc2ccco2)c2oc3ccccc3c2n1` came in with a z-score of -0.48.

On to `C=CCSc1nnc(Cc2cc(=O)[nH]c(=O)[nH]2)n1-c1cc(C)ccc1C`, for which the z-score was -0.111.

Consider `O=c1[nH]c(SCCOc2ccccc2)nc2ccccc12`, for which the z-score is -0.359.

On to `CCc1cc2c(N[C@@H](Cc3c[nH]c4ccccc34)C(=O)O)ncnc2s1`, for which the z-score is -0.16.

For the compound `O=C(NC1CCCc2ccccc21)C1CCN(S(=O)(=O)c2ccccc2F)CC1` (centres undefined), the z-score is -0.424.

As for `C=CC(=O)Nc1ccc(Br)cc1`, the z-score was found to be 0.0392.

On to `O=C(Nc1nnc(-c2ccccc2)o1)C1CCCCC1`, for which the z-score was 0.0922.

Regarding `CCOC(=O)C1=C(C)NC(=O)NC1c1cccnc1` (centres undefined), the z-score is 0.62.

Take `O=C(NO)c1ccc(OC(F)F)cc1`: the z-score is 0.319.

Consider `CCOC(=O)c1ccc(NC(=O)Cn2nnc(-c3ccccc3F)n2)cc1`, for which the z-score is -0.121.

With `Cc1ccc([N+](=O)[O-])cc1NC(=S)NC(=O)c1ccco1`, the z-score was 7.69 (active).

As to `CNC(=O)N1CCN(C(=O)NC)CC1`, the z-score was -0.168.

Compound `COc1ccc(N2CCN(C(=O)CCCn3c(=S)[nH]c4cc5c(cc4c3=O)OCO5)CC2)cc1` gave a z-score of -0.487.

As to `S=C(Nc1cccc(Cl)c1)Nc1ccccc1Oc1ccccc1`, the z-score was 15.4 (active).

For the compound `COc1ccc(-n2c(Cc3cccn3C)nnc2SCC(=O)NCCc2ccccc2)cc1`, the z-score is -0.482.

With `O=c1cc(N2CCc3ccccc32)[nH]c(=O)n1-c1ccc(Br)cc1`, the z-score is -0.058.

Take `CN(Cc1ccccc1)C(=O)CCn1c(=O)oc2ccccc21`: the z-score was determined as 2.02.

As for `O=C(CCCOc1ccc(Cl)cc1Cl)N/N=C\C1CCCCC1`, the z-score was -0.118.

On to `CCc1nc(SCc2nnc(-c3ccc(C)cc3)o2)c2c(C)c(C)sc2n1`, for which the z-score worked out at 2.26.

Take `Cc1cc(N2CCOCC2)nc2ccc(NC(=O)CCC(=O)N3CCCC(C)C3)cc12` (centres undefined): the z-score was 2.7.

Regarding `CC1Cc2ccccc2N1C(=O)CCNS(=O)(=O)c1cccc2nsnc12` (centres undefined), the z-score is 0.906.

`COc1ccc(OCC(O)Cn2c(Nc3ccccc3)nc3c2c(=O)n(C)c(=O)n3C)cc1` (centres undefined): the z-score was -0.45.

Compound `N#Cc1c2n(c(=S)n(-c3ccccn3)c1=O)CCCCC2` displayed a z-score of -0.927.

`COc1ccccc1NS(=O)(=O)c1ccc2oc(SC3CCOC3=O)nc2c1` (centres undefined) showed a z-score of -1.2.

`CCn1c(-c2cccs2)nc2ccccc21` yielded a z-score of -0.122.

On to `O=C(O)C1CCCCC1C(=O)Nc1ccccc1Cl` (centres undefined), for which the z-score is -0.189.

As to `CC1=CCC(C(=O)O)C(C(=O)Nc2nc3ccc(S(C)(=O)=O)cc3s2)C1` (centres undefined), the z-score was 0.387.

Turning to `Cc1cccc(CN(CC(=O)N/N=C/c2ccco2)S(=O)(=O)c2ccc(Cl)cc2)c1`, the z-score turned out to be 0.848.

For `Cc1ccc(/C=N/NC(=O)c2cc3c(ccc4ccccc43)o2)cc1[N+](=O)[O-]`, the z-score is -0.185.

For the compound `COc1ccc(Nc2nc(N3CCCC3)nc(N3CCCC3)n2)c(OC)c1`, the z-score was found to be 0.55.

As for `Cc1cc2nc(C)n(CCCNC(=O)Nc3cccc4ccccc34)c2cc1C`, the z-score was -0.0533.

On to `CCCCN(CCCC)CCn1cnc2c([nH]c3ccc(OC)cc32)c1=O`, for which the z-score is 0.258.

In turn, `COc1ccccc1CNCc1ccc(OC)c(OC)c1OC` came in with a z-score of 2.07.

Take `CCC(c1nnc(SCC(=O)Nc2ccc(Cl)cc2C(F)(F)F)n1C1CCCCC1)N(C)C` (centres undefined): the z-score is -0.456.

Consider `CCC(C)NC(=O)CCc1c(C)nc2nc(-c3cc(OC)cc(OC)c3)nn2c1C` (centres undefined), for which the z-score is -0.148.

On to `O=c1/c(=C\c2cccnc2)sc2nc3ccccc3n12`, for which the z-score was -0.0361.

As for `Cc1ccc(Cl)cc1NC(=O)Cn1cccc1`, the z-score is -0.44.

In the case of `CCCCn1c(SCC(=O)NCc2ccco2)nc2c(sc3ccccc32)c1=O`, the z-score is -0.00992.

With `O=C(NC(=S)Nc1ccccn1)c1ccco1`, the z-score was 1.2.

Take `CCCOc1cccc(-c2cc(-c3n[nH]c(=S)n3CC)c3ccccc3n2)c1`: the z-score was 4.22 (active).

Regarding `CC(C)CNC(=S)NC(=O)c1ccc(F)cc1`, the z-score was 7.84 (active).

Consider `COc1cc(C2NC(=O)NC(O)(C(F)(F)F)C2C(=O)c2cccs2)ccc1O` (centres undefined), for which the z-score was -0.852.

As for `O=C(O)C1CC=CCC1C(=O)Nc1cc(Cl)ccc1Cl` (centres undefined), the z-score was -0.205.

`O=C(COC(=O)CCCSc1nc2ccccc2[nH]1)NC(=O)NC1CCCC1`: the z-score is -0.664.

As for `CC1CC1C(=O)NCCc1ccc(Cl)cc1` (centres undefined), the z-score is 1.05.

The compound `CC(C)NC(=O)c1ccccc1N(Cc1ccccc1)S(C)(=O)=O` displayed a z-score of 0.373.

Consider `COc1ccc(/C=N/NC(=S)Nc2ccccc2)cc1COc1ccccc1F`, for which the z-score is -0.0868.

With `CCn1c(CCNC(=O)c2ccc(Cl)cc2)n[nH]c1=S`, the z-score is -0.774.

On to `CC(C)N1C(=S)SC(C)(C)C1NO` (centres undefined), for which the z-score is -0.154.

Turning to `COc1ccc(NC(=O)C(=O)NNC(=O)c2cccs2)c(OC)c1`, the z-score is 5.95 (active).

As for `CCOC(=O)CN1C(=O)C(C)(C)Oc2ccc(C(=O)Nc3ccccc3)cc21`, the z-score is -0.637.

Turning to `COc1cc(C(=O)NCc2cn3ccsc3n2)cc(OC)c1OC`, the z-score was -0.0269.

`CCOC(=O)N1CCN(C(=O)C2CCN(S(=O)(=O)c3ccccc3)CC2)CC1`: the z-score came to -0.151.

Consider `CCCC(=O)OCCNc1cc(SCCC(=O)OC)c2nonc2c1[N+](=O)[O-]`, for which the z-score is -0.658.

On to `CC(=O)c1cc2c(cc1NC(=O)CCC1CCCC1)OCO2`, for which the z-score is 0.181.

In turn, `O=C(c1cccs1)N(C(=O)c1cccs1)c1ccc(Br)cn1` displayed a z-score of 2.26.

In the case of `Cn1cccc1Cc1nnc(SCC(=O)N2CCOCC2)n1-c1ccc(F)cc1`, the z-score stood at -0.171.

`O=C(Nc1nc2ccc(S(=O)(=O)N3CCCCC3)cc2s1)C1CCCO1` (centres undefined): the z-score was -0.0835.

In the case of `Cc1ccc(C(=O)NCCCn2ccnc2)cc1[N+](=O)[O-]`, the z-score is 0.161.

For the compound `CCOc1ccc(C(=O)C(c2ccccc2)N2CCOCC2)cc1` (centres undefined), the z-score was -0.418.

With `COc1cc(NC(=S)Nc2cccc(Cl)c2Cl)c(OC)cc1Cl`, the z-score was 0.605.

Consider `COc1ccc(Cn2nnnc2C(c2ccncc2)N2CCOCC2)cc1` (centres undefined), for which the z-score was 0.39.

`COc1cccc2cc(C(=O)n3ccc(C)n3)c(=O)oc12` had a z-score of -1.33.

With `O=C(CCc1c[nH]c2ccccc12)NCc1ccc2c(c1)OCO2`, the z-score was -0.143.

Regarding `CN(C)CCNC(=O)c1cc2c(s1)-c1ccccc1OC2`, the z-score was 3.28 (active).

Take `CCc1ccc(S(=O)(=O)c2n[nH]n3c2nc(=O)c2ccccc23)cc1`: the z-score is 0.475.

`Cc1ccc(-c2ccnc(=S)[nH]2)cc1`: the z-score was 0.997.

`COc1ccc2ncc(S(=O)(=O)c3ccccc3)c(N3CCC4(CC3)OCCO4)c2c1` had a z-score of -0.776.

`CCOC(=O)N1CCN(C(=O)CSc2ncnc3ccccc23)CC1`: the z-score was 3.04 (active).

As for `CCn1c(NC(=O)C2CCCCC2)nc2ccccc21`, the z-score turned out to be 0.0465.

Take `COC(=O)c1cc(=O)n(CCc2ccc(OC)cc2)c(=Nc2ccc(F)c(Cl)c2)s1`: the z-score is 9.49 (active).

Compound `Cc1ccc(Cn2c(=N)n(CC(O)COc3ccccc3)c3ccccc32)cc1` (centres undefined) had a z-score of 2.98.

`O=C(Nc1ccc(Cl)cc1)NC1CCCCC1Cc1ccco1` (centres undefined): the z-score is 7.39 (active).
